Measurements as given in PubChem BioAssay (NCATS).
Results filed as inconclusive are left out. The source made the active and inactive calls. Calls follow the shape of the dose curve; as a rule, active = well fitted cell-killing curve with a large enough effect; inconclusive = small, poorly fitted or top-dose-only effect, or effect the other way; inactive = no such curve, though single readings can be large or run the other way.

Experiment: Quantitative High-Throughput drug screen in 47 multiple myeloma cell lines against the NCATS MIPE library collection: Karpas417_ECACC cell viability assay (AID 1918961)
Conditions: Karpas417 myeloma viability, CellTiter-Glo ATP luminescence, 48 h; viability (% of DMSO): at 45.8 µM (top of the series)
Source text: PI: Beverly A. Mock Ph.D.
Laboratory of Cancer Biology and Genetics,
Center for Cancer Research, National Cancer Institute,
National Institute of Health, Bethesda, Maryland
Drug resistance and disease progression are common in multiple myeloma (MM) patients, underscoring the need for new therapeutic combinations. […] We hypothesized that effective combinations would reduce MYC expression and enhance p16 activity. […] These preclinical data identify potentially useful drug combinations for evaluation in drug-resistant MM and reveal potential mechanisms of combined drug sensitivity.
Described herein is the primary MIPE qHTS used to cherrypick compounds. Validated compounds were then further tested for potential synergistic activiy.
[1] Peat TJ, Gaikwad SM, Dubois W, Gyabaah-Kessie N, Zhang S, Gorjifard S, Phyo Z, Andres M, Hughitt VK, Simpson RM, Miller MA, Girvin AT, Taylor A, Williams D, D'Antonio N, Zhang Y, Rajagopalan A, Flietner E, Wilson K, Zhang X, Shinn P, Klumpp-Thomas C, McKnight C, Itkin Z, Chen L, Kazandijian D, Zhang J, Michalowski AM, Simmons JK, Keats J, Thomas CJ, Mock BA. Drug combinations identified by high-throughput screening promote cell cycle transition and upregulate Smad pathways in myeloma. Cancer Lett. 2023 Aug 1;568:216284. doi: 10.1016/j.canlet.2023.216284. Epub 2023 Jun 24. PMID: 37356470; PMCID: PMC10408729.
SEQUENCE No. (e.g., 1, 2, 3, etc.); […] (e.g., Cells, Incubation, Reagent, etc.); VALUE and DESCRIPTION.
1; Cells; 5 uL; white, solid bottom 1536-well Greiner assay plate.
2; Compounds; 23 nL; Kalypsis pin tool (Wako USA) equipped with a 1536-well pin head to transfer to the assay plates.
3; Incubation; 48 hours; 37C incubation.
4; Reagent;5uL; CellTiter Glo (Promega).
5; Detector; 425V; Luminescence; Viewlux PerkinElmer.
NOTES (numbers refer to Sequence numbers above)
1. The cell-based screening methods employed in this study were like those previously published. Briefly, the corresponding myeloma cell lines were screened in 1,536-well plates with 500 cells, 5-uL per well for inhibition of cell viability (assessed by measuring ATP levels with CellTiterGlo).
2. NCATS MIPE 4.0 library of approved and investigational drugs were added using the Kalypsis pin tool. Wells treated with DMSO only for 100% viability and media only wells for 0% viability were used as controls.
3. The assay plates were covered and incubated for 48 hours in a 37C, 5% CO2 incubator with controlled humidity.
4. After 48 hours, CellTilter-GloTM luminescent substrate mix (Promega) reagent was added to the assay plate and plates we incubated for 5 min at room temperature.
5. Signal was measured as median relative luminescence units on a ViewLux (PerkinElmer) multiplate reader.
[1] Heske CM, Davis MI, Baumgart JT, Wilson K, Gormally MV, Chen L, Zhang X, Ceribelli M, Duveau DY, Guha R, Ferrer M, Arnaldez FI, Ji J, Tran HL, Zhang Y, Mendoza A, Helman LJ, Thomas CJ. Matrix Screen Identifies Synergistic Combination of PARP Inhibitors and Nicotinamide Phosphoribosyltransferase (NAMPT) Inhibitors in Ewing Sarcoma. Clin Cancer Res. 2017 Dec 1;23(23):7301-7311. doi: 10.1158/1078-0432.CCR-17-1121. Epub 2017 Sep 12. PMID: 28899971; PMCID: PMC6636827.
Potency is read from the fitted curve at half-maximal effect.

Compound	viability (% of DMSO)	Potency
CCCC(C)(COC(N)=O)COC(=O)NC(C)C (stereo not given)	64.9% (active)	–
CC(O)(CS(=O)(=O)c1ccc(F)cc1)C(=O)Nc1ccc(C#N)c(C(F)(F)F)c1 (stereo not given)	–	372 nM (active)
CNC(=O)N1N=C(c2ccc(N)cc2)c2cc3c(cc2CC1C)OCO3 (stereo not given)	–	1870 nM (active)
CNCC(O)c1ccc(O)cc1 (stereo not given)	80.8% (active)	–
O=C1CC[C@@]2(O)[C@H]3Cc4ccc(O)c5c4[C@@]2(CCN3CC2CC2)[C@H]1O5	–	inactive
N[C@@H](Cc1ccc(N(CCCl)CCCl)cc1)C(=O)O	–	2960 nM (active)
CN(C)[C@@H]1C(=O)C(C(N)=O)=C(O)[C@@]2(O)C(=O)C3=C(O)c4c(O)cccc4[C@@](C)(O)[C@H]3C[C@@H]12	–	inactive
C[C@@H]1[C@@H](CC(C[C@H]2O[C@@H]3O[C@]4(C)CC[C@@H]5[C@H](C)CC[C@@H]([C@H]2C)[C@@]35OO4)C[S+](=O)([O-])c2ccc(COC(=O)N(C)C)cc2)O[C@@H]2O[C@]3(C)CC[C@H]4[C@H](C)CC[C@@H]1[C@@]24OO3 (stereo not given in full)	–	132 nM (active)
COC1(CS(=O)c2ccccc2)CCN(CCc2c[nH]c3ccc(F)cc23)CC1 (stereo not given)	–	inactive
CN(C)CCc1ccc(O)cc1	–	inactive
